# Results filed as inconclusive are left out. Entries that show only a call come without a potency. The source made the active and inactive calls. Unless noted, the call rests on the fitted dose curve; in most records, active means well fitted curve in the direction sought with a large enough effect; inconclusive means small, poorly fitted or top-dose-only effect, or another doubt; inactive means no such curve, though single readings can be large; an effect the other way counts as inactive or inconclusive.
# Assays:
# [1] = Nrf2 qHTS screen for inhibitors: Validation (AID 493153; active means well fitted inhibition curve with a large enough effect in the main read-out, with a control signal flat, not every such curve was filed as active); conditions: Potency: luciferase luminescence; viability change: measured here: cytotoxicity max response
# Method in brief: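 Dose-response validation uses reporter A549 cells with firefly luciferase under an antioxidant response element. Compounds stay on cells 18-24 h at 37°C, and luminescence indicates Nrf2-driven transcription.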
# [2] = qHTS for Inhibitors of Cell Surface uPA Generation: Validation Assay (AID 493164);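 further: RAW 264.7 macrophage cells exposed to compound for 18 h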
# Method in brief: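 RAW 264.7, 4000 cells/well, o/n plating; cpd 7-pt 1:5 dilution 2.45 nM–38.3 uM final; 18 h, 37 C/5% CO2; ATP-Lite, 5 s luminescence exposure.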
# [3] = biological target: Galactokinase (Homo sapiens) (UniProt P51570); assay: qHTS Validation Assay for Inhibitors of Human Galactokinase (GALK) (AID 493189)
# Chain of Galactokinase (Homo sapiens) (P51570 whole entry, looked up): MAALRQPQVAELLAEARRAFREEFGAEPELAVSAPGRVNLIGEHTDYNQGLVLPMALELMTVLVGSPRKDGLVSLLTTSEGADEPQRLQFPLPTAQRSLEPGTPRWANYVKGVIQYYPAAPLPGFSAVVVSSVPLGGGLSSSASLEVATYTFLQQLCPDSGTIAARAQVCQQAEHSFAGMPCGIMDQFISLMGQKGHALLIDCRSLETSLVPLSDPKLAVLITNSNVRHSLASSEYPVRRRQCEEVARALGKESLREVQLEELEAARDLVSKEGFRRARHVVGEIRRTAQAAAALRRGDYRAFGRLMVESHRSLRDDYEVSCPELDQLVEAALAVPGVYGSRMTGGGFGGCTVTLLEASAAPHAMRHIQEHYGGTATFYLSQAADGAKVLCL
# Method in brief: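 GALK (5 nM) with 35 uM ATP and 100 uM galactose in HEPES pH 8.0 with MgCl2, NaCl, DTT and BSA. Reaction ran 1 h at room temperature. Residual ATP read by Kinase-Glo Plus luminescence.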
# [4] = Validation screen for small molecules that induce DNA re-replication in SW480 colon adenocarcinoma cells (AID 504364)
# Method in brief: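 Cells are treated 48 hr with test compound, stained 40 min with Hoechst at 37 C, and scanned for nuclear fluorescence; compounds inducing re-replication increase nuclei with elevated intensity.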
# [5] = biological target: Peptidyl-prolyl cis-trans isomerase NIMA-interacting 1 (Homo sapiens) (UniProt Q13526); assay: qHTS Validation Assay to Find Inhibitors of Pin1 (AID 504536; active means well fitted inhibition curve with a large enough effect in the polarisation, with a control signal flat, not every such curve was filed as active; the % refers to the polarisation)
# Chain of Peptidyl-prolyl cis-trans isomerase NIMA-interacting 1 (Homo sapiens) (Q13526 whole entry, looked up): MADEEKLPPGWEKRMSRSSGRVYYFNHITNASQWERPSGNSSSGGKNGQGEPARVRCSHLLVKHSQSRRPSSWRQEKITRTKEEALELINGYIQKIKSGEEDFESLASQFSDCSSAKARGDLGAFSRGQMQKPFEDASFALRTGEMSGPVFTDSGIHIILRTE
# Method in brief: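 Fluorescence polarization competition: compounds (titration) displace HiFluor-488-labeled Pin1-1b peptide from Pin1 (0.3 uM final) in pH 7.5 HEPES buffer with DTT, 10 min at room temperature; %Activity normalized to no-enzyme wells, curves fitted.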
# [6] = biological target: Phosphoglycerate kinase, glycosomal (Trypanosoma brucei brucei) (UniProt P07378); assay: qHTS Validation Assay to Find Inhibitors of Phosphoglycerate Kinase (AID 504547)
# Chain of Phosphoglycerate kinase, glycosomal (Trypanosoma brucei brucei) (P07378 whole entry, looked up): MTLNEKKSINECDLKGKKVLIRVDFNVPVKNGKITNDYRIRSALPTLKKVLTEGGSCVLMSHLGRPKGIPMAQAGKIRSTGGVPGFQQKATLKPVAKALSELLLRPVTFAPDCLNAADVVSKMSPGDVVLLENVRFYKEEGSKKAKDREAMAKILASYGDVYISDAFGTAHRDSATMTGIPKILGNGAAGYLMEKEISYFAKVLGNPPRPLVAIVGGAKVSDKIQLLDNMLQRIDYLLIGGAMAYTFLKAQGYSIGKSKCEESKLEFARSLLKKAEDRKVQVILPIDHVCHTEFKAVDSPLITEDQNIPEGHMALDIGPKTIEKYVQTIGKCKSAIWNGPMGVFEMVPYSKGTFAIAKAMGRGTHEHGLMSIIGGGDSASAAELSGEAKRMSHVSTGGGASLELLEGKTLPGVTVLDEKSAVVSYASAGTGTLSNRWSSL
# Method in brief: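 PGK activity was coupled to GAPDH (100nM final), which generates the unstable substrate 1,3-bisphosphoglycerate in-well. Reactions ran 60 minutes at room temperature in 100mM TEA pH 7.6, 5mM MgCl2, 0.01% Tween-20, then Kinase-Glo Plus luminescence was read.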
# [7] = biological target: phosphoglycerate mutase (Leishmania major) (UniProt Q4Q090); assay: qHTS Validation Assay to Find Inhibitors of Phosphoglycerate Mutase (AID 504548); conditions: Potency: inhibition qHTS; further: series mostly up to about 58 µM
# Chain of phosphoglycerate mutase (Leishmania major) (Q4Q090 1-553): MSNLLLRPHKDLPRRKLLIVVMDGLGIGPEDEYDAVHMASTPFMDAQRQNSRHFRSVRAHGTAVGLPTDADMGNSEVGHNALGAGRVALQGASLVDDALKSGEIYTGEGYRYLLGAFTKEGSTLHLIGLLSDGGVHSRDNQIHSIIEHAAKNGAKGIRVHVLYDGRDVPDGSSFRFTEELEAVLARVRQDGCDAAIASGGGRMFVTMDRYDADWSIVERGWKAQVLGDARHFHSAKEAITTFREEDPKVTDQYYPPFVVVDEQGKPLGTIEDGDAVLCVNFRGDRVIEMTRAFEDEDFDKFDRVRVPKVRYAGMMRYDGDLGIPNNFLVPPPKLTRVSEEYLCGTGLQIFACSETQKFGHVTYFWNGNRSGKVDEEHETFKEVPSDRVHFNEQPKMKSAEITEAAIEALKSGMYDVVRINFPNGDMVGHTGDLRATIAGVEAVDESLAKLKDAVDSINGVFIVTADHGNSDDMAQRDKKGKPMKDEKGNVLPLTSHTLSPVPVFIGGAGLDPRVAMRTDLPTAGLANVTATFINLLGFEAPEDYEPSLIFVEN
# Method in brief: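 Luminescent end-point read-out via Kinase-GloPlus after a 10-minute development. Reaction: 1.25nM Leishmania major PGAM with substrate and compound, 45 minutes at room temperature in TEA buffer (pH 7.6) with MgCl2 and Tween-20.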
# [8] = biological target: Ubiquitin carboxyl-terminal hydrolase 1 (Homo sapiens) (UniProt O94782); assay: Inhibitors of USP1/UAF1: Pilot qHTS (AID 504865);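 further: rhodamine fluorescence freed from ubiquitin-rhodamine substrate followed over time; top concentration of the series differs between compounds; nearly all actives have a fitted effect of over 35% in size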
# Chain of Ubiquitin carboxyl-terminal hydrolase 1 (Homo sapiens) (O94782 whole entry, looked up): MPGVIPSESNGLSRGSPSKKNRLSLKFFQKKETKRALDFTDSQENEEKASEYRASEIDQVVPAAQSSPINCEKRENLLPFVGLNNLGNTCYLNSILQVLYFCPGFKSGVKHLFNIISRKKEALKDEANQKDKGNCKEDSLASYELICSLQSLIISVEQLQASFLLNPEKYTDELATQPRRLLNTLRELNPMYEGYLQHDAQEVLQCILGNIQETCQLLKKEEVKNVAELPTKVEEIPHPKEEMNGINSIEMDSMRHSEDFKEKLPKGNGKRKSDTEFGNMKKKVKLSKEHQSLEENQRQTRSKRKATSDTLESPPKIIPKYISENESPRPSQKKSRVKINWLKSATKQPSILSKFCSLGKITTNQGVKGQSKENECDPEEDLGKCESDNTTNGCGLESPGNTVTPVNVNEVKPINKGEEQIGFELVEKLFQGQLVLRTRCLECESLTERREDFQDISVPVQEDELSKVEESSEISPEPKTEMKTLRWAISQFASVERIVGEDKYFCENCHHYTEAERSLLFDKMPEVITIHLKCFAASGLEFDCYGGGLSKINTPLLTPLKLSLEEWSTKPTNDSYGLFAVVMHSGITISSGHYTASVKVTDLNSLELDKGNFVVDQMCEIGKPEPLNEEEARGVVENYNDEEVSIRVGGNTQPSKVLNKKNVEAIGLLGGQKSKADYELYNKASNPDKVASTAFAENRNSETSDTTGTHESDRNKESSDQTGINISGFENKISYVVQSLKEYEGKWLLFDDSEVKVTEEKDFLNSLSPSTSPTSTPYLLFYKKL
# Method in brief: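 USP1/UAF1 complex at 1 nM preincubated 15 min at room temperature with compound, then Ub-Rho substrate added at 150 nM final. Fluorescence (480/540 nm) read kinetically in 50 mM HEPES pH 7.8, 0.5 mM EDTA, 1 mM TCEP, 0.1 mg/ml BSA, 0.01% Tween-20.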
# [9] = qHTS for Inhibitors of ATXN expression: Validation of Cytotoxic Assay (AID 588349);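 further: cells exposed to compound for 72 hr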
# Method in brief: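 HEK293, compound dose series, 72 hr / 37 degrees C; viability via CellTiter Glo (intracellular ATP).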
# [10] = qHTS for Inhibitors of ATXN expression: Validation (AID 588378); further: series mostly up to about 57 µM; nearly all actives have a fitted effect of over 75% in size
# Method in brief: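 HEK293 cells carrying ATXN2-firefly luciferase reporter, treated with compound 24 h at 37 °C. Viability read first by CellTiter-Fluor (405/525 nm), then reporter expression by Bright-Glo luminescence; controls were a known ATXN2 expression inhibitor and a luciferase inhibitor.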
Structure (SMILES),Potency [1],viability change [1] [%],outcome [2],Potency [3],Potency [4],Potency [5],Potency [6],Potency [7],Potency [8],Potency [9],Potency [10]
C#CC(N)CCC(=O)O (configuration not stated),inactive,2.08,inactive,inactive,inactive,inactive,inactive,inactive,inactive,inactive,inactive
O=C(O)CCC(=O)N1CCCC1C(=O)O (configuration not stated),inactive,-2.91,inactive,inactive,inactive,inactive,inactive,inactive,inactive,inactive,inactive
OC[C@H]1NC[C@@H](O)[C@@H]1O,inactive,4.02,inactive,inactive,inactive,inactive,inactive,inactive,inactive,inactive,inactive
CCCCOc1cc(CC2CNC(=O)N2)ccc1OC (configuration not stated),inactive,4.87,inactive,inactive,inactive,inactive,inactive,inactive,inactive,inactive,inactive
O=C(O)/C=C/c1ccc(O)c(O)c1,inactive,3.15,inactive,inactive,inactive,inactive,inactive,inactive,inactive,inactive,inactive
N=C(N)SCCN,inactive,0.333,inactive,inactive,inactive,inactive,inactive,inactive,inactive,inactive,inactive
O=C(O)c1cccnc1C(=O)O,inactive,1.3,inactive,inactive,inactive,inactive,inactive,inactive,inactive,inactive,inactive
CC(C)C[C@H](NC(=O)[C@H](O)[C@H](N)Cc1ccccc1)C(=O)O,inactive,5.98,inactive,inactive,inactive,inactive,inactive,inactive,inactive,inactive,inactive
C=CC1(C)CC(=O)C2(O)C(C)(O1)C(OC(C)=O)C(O)C1C(C)(C)CCC(O)C12C (configuration not stated),inactive,4.77,inactive,inactive,inactive,inactive,inactive,inactive,inactive,inactive,inactive
C[C@@H](NCCc1ccc(O)cc1)[C@@H](O)c1ccc(O)cc1,inactive,9.14,inactive,inactive,inactive,inactive,inactive,inactive,inactive,inactive,inactive
CNc1ncnc2c1ncn2[C@H]1C[C@H](OP(=O)(O)O)[C@@H](COP(=O)(O)O)O1,inactive,-10.4,inactive,inactive,inactive,inactive,inactive,inactive,inactive,inactive,inactive
CC1C(=O)N(C)C(=O)c2nc[nH]c21 (configuration not stated),inactive,-0.209,inactive,inactive,inactive,inactive,inactive,inactive,inactive,inactive,inactive
N[C@@H](Cc1c[nH]c2ccccc12)C(=O)O,inactive,-4.03,inactive,inactive,inactive,inactive,inactive,inactive,inactive,inactive,inactive
NCCCCN=C(N)N,inactive,-0.37,inactive,inactive,inactive,inactive,inactive,inactive,inactive,inactive,inactive
CCCCCCCCCC(=O)NC(CN1CCOCC1)[C@H](O)c1ccccc1 (some centres not stated),inactive,-4.61,inactive,inactive,inactive,inactive,inactive,inactive,inactive,inactive,
OCC1NCC(O)C(O)C1O (configuration not stated),inactive,-2.29,inactive,inactive,inactive,inactive,inactive,inactive,inactive,inactive,inactive
CC(/C=C/c1cccc(Oc2ccc(F)cc2)c1)N(O)C(N)=O (configuration not stated),inactive,3.6,inactive,inactive,inactive,inactive,inactive,inactive,inactive,inactive,inactive
NC1CONC1=O (configuration not stated),inactive,2.91,inactive,inactive,inactive,inactive,inactive,inactive,inactive,inactive,inactive
CC[N+](CC)(CC)CC(=O)Nc1c(C)cccc1C,inactive,-3.66,inactive,inactive,inactive,inactive,inactive,inactive,inactive,inactive,inactive
N#CC(C#N)=C(N)/C(C#N)=C/c1ccc(O)cc1,inactive,1.78,inactive,inactive,inactive,inactive,inactive,inactive,inactive,inactive,inactive
N[C@@H](CCCC(=O)O)C(=O)O,inactive,7.86,inactive,inactive,inactive,inactive,inactive,inactive,inactive,inactive,inactive
NCC(O)(CS(=O)(=O)O)c1ccc(Cl)cc1 (configuration not stated),inactive,4.12,inactive,inactive,inactive,inactive,inactive,inactive,inactive,inactive,inactive

Structure (SMILES),Potency [1],viability change [1] [%],outcome [2],Potency [3],Potency [4],Potency [5],Potency [6],Potency [7],Potency [8],Potency [9],Potency [10]
O=S(=O)(c1cccc2c(Cl)cccc12)N1CCCNCC1,inactive,2.63,inactive,inactive,inactive,inactive,inactive,inactive,inactive,inactive,
NC1(C(=O)O)CCCCC1,inactive,-4.89,inactive,inactive,inactive,inactive,inactive,inactive,inactive,inactive,inactive
NCCCCN,inactive,-1.47,inactive,inactive,inactive,inactive,inactive,inactive,inactive,inactive,inactive
CCCN(CCc1ccccc1)C1CCc2c(O)cccc2C1 (configuration not stated),inactive,-8.23,inactive,inactive,inactive,inactive,inactive,inactive,inactive,,
Fc1ccc(CN(C2=NCCN2)c2c(Cl)cccc2Cl)cc1,inactive,-18.2,inactive,inactive,inactive,inactive,inactive,inactive,inactive,,
CC(N)=NCCCC[C@@H](N)C(=O)O,inactive,-0.552,inactive,inactive,inactive,inactive,inactive,inactive,inactive,inactive,inactive
S=C(S)N1CCCC1,inactive,-3.57,inactive,inactive,inactive,inactive,inactive,inactive,inactive,inactive,inactive
Cc1cccc(C)c1OCC(N)C(C)C (configuration not stated),inactive,4.6,inactive,inactive,inactive,inactive,inactive,inactive,inactive,inactive,inactive
NC(=O)CNCCC(c1ccccc1)c1ccccc1,inactive,12.7,inactive,inactive,inactive,inactive,inactive,inactive,inactive,inactive,inactive
CN1CCN(c2nc3cc(C(F)(F)F)ccc3n3cccc23)CC1,inactive,3.07,inactive,inactive,inactive,inactive,inactive,inactive,inactive,,
NC(C(=O)N[C@@H]1C(=O)N2C(C(=O)O)=C(Cl)CS[C@H]12)c1ccccc1 (some centres not stated),inactive,1.5,inactive,inactive,inactive,inactive,inactive,inactive,inactive,inactive,inactive
CC(=O)O[C@H]1CC2(C)[C@@H](C[C@@H](O)[C@H]3[C@@]4(C)CC[C@@H](O)[C@@H](C)[C@@H]4CC[C@@]32C)C1=C(CCC=C(C)C)C(=O)O (some centres not stated),inactive,-4.76,inactive,inactive,inactive,inactive,inactive,inactive,inactive,inactive,inactive
COc1cc(C(O)C(=O)O)ccc1O (configuration not stated),inactive,10.2,inactive,inactive,inactive,inactive,inactive,inactive,inactive,inactive,inactive
OC1(c2ccc(Cl)cc2)CCN(Cc2c[nH]c3ccccc23)CC1,inactive,-2.32,inactive,inactive,inactive,inactive,inactive,inactive,inactive,inactive,
O=C(O)C1CCNCC1,inactive,-14.4,inactive,inactive,inactive,inactive,inactive,inactive,inactive,inactive,inactive
O=C(O)C1CCCNC1 (configuration not stated),inactive,1.96,inactive,inactive,inactive,inactive,inactive,inactive,inactive,inactive,inactive
O=C(O)/C(=C/c1c(C(=O)O)[nH]c2cc(Cl)cc(Cl)c12)c1ccccc1,inactive,4.57,inactive,inactive,inactive,inactive,inactive,inactive,inactive,,inactive
Oc1cc2c(cc1O)C(c1ccccc1)CNCC2 (configuration not stated),inactive,-2.55,inactive,inactive,inactive,inactive,inactive,inactive,inactive,inactive,inactive
NC(Cc1cccc(-c2ccccc2CP(=O)(O)O)c1)C(=O)O (configuration not stated),inactive,0.913,inactive,inactive,inactive,inactive,inactive,inactive,inactive,inactive,inactive
CCN(CC)CCCCCCCCOC(=O)c1cc(OC)c(OC)c(OC)c1,inactive,6.3,inactive,inactive,inactive,inactive,inactive,inactive,inactive,,inactive
CC1CCN(CC[C@H]2CCCN2S(=O)(=O)c2cccc(O)c2)CC1,inactive,8.25,inactive,inactive,inactive,inactive,inactive,inactive,inactive,inactive,inactive
